An excerpt weighted towards active compounds, which were near 4.7% of everything screened.
3CLpro inhibitor – SARS-CoV 3CLpro protease inhibition. P0C6X7. recombinant SARS-CoV 3CLpro, quenched FRET peptide cleavage. inhibition, % at 6 µM. hit rate 0.14% among 290,000; in the data active means inhibition above about 12%
Mtb FBA inh – Mtb fructose-bisphosphate aldolase inhibition | hit rate 2.3% among 360,000 | inhibition, % at 1 µM | purified M. tuberculosis FBA, fluorescence read-out; in the data active means inhibition above about 27%;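 further: 0% = vehicle and 100% = reference inhibitor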
RecA intein inh – Mtb RecA intein splicing inhibition. AID 2221. P9WHJ3. cell-free RecA intein splicing, fluorescence. inhibition, % (no concentration beside the values). hit rate 0.75% among 290,000; in the data active means inhibition above about 30%;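 further: 0% = vehicle wells and 100% = reference inhibitor control wells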
Target sequence (P9WHJ3 whole entry, looked up): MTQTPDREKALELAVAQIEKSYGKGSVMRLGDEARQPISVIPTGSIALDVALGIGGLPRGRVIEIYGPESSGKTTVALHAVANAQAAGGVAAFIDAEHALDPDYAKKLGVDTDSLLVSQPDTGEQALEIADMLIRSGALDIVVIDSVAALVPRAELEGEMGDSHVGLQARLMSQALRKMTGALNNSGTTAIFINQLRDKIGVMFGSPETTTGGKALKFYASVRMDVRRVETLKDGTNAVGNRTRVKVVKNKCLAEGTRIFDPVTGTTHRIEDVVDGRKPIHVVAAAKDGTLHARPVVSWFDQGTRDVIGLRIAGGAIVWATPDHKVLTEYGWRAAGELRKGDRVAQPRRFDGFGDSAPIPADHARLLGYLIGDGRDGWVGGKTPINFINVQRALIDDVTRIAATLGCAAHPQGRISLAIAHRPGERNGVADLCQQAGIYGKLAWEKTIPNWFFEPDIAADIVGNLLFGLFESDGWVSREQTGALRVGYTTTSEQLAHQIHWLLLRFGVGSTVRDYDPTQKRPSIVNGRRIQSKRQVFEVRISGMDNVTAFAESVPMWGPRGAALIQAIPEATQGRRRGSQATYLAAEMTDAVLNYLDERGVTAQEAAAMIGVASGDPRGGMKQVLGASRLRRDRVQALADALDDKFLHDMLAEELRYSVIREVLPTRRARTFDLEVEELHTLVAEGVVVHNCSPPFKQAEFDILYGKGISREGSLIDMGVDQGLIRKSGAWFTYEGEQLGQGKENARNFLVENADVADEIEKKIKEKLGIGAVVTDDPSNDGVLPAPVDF
GDH-TPI counter – counter-screen for M. tuberculosis FBA inhibitors: GDH-TPI coupled enzymes; GDH-TPI coupled enzyme counterscreen, NADH absorbance; inhibition, % at 4.8 µM; hit rate 1.2% among 360,000; AID 588335;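 further: 0% = DMSO wells and 100% = wells lacking the enzyme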
DUSP3 inh – DUSP3 (human) phosphatase inhibition | P51452 | recombinant VHR phosphatase, pNPP absorbance | inhibition, % at 13.3 µM | hit rate 0.52% among 290,000 | AID 1654; in the data active means inhibition above about 50%
CCHF vOTU inh-1 – blocks the CCHF virus ovarian tumor domain protease; CCHFV vOTU protease, Pep-AMC fluorescence; hit rate 0.55% among 370,000; AID 651958; inhibition, % at 11.5 µM; further: 0% = vehicle wells with enzyme and 100% = no enzyme wells
CCHF vOTU inh-2 – confirmation of CCHF virus vOTU protease inhibitors; shares compounds with CCHF vOTU inh-1; Recombinant CCHFV vOTU, Pep-AMC fluorescence; inhibition, % at 11.5 µM; hit rate 17% among 1,900
The depositor's hits bear a star; . = not tested or not shown. Unless noted, no stated cut-off is given here; in the data, active means inhibition above about 30%; inactive means the rest.

SMILES	3CLpro inhibitor	Mtb FBA inh	RecA intein inh	GDH-TPI counter	DUSP3 inh	CCHF vOTU inh-1	CCHF vOTU inh-2
Cc1ccccc1NC(=O)c1nc(S(C)(=O)=O)ncc1Cl	2	-2	.	4	9	-10	.
O=C(OCc1nnc(-c2ccccc2)o1)c1ccc([N+](=O)[O-])s1	.	5	.	8	.	77*	86*
CCCCCCC[C@@H](C/C=C/CCC(=O)N(C)C/C(=C/Cl)C/C(=C\C(=O)N1C[C@H](O)CC1=O)OC)OC	.	-1	.	5	.	31*	13
COc1ccccc1NS(=O)(=O)c1cccc(-n2c(O)c(C=Nc3ccccc3C(=O)O)c3ccccc3c2=O)c1	7	6	19	9	0	38*	37*
COc1cc(-n2c(C)nc3ncn(-c4ccccc4)c3c2=O)cc(OC)c1OC	.	-1	.	5	.	-1	.
O=c1[nH]c(=S)[nH]c2c1C(c1ccc(Br)cc1)c1c([nH]c(=S)[nH]c1=O)O2	3	3	-2	10	15	43*	41*
CC(C)C1NC2(C(=O)c3ccccc3C2=O)C2C(=O)N(c3ccc(F)cc3)C(=O)C12 (configuration not stated)	-3	-2	-1	-7	11	52*	-22
Cc1ccc(C(=O)O/N=C(\N)c2nonc2N)cc1	-1	-1	-1	-1	-22	4	.
COc1cccc(/C=N/Nc2nnc(C)n2N)c1OCc1ccccc1Cl	5	-8	2	5	-4	75*	-7
CCN(c1ccc(C)cc1C)S(=O)(=O)c1nnc(NC(=O)c2ccco2)s1	6	7	-3	27	-26	24	.
CCC(C)(C)NC(=O)c1ccc(Sc2nncn2C)c([N+](=O)[O-])c1	3	3	-1	16	-7	-13	.
CCC(C)(C)C1CCc2c(sc(NC(=O)c3ccccc3C(=O)O)c2C#N)C1 (configuration not stated)	1	0	8	4	3	35*	24
O=C(Nc1ccc(F)cc1)OCc1cn(Cc2ccccc2C(F)(F)F)nn1	.	.	.	.	.	9	.
COC(=O)Cc1coc2cc(OC)ccc12	.	4	.	-15	.	1	.
CCC1(CC)NC(=O)N(CC(=O)OC(C)C(=O)Nc2cc([N+](=O)[O-])ccc2OC)C1=O (configuration not stated)	0	-2	-4	25	19	30*	-5
Cc1ccc(C)c(-n2c3nc(=O)[nH]c(=O)c-3cc3cc([N+](=O)[O-])ccc32)c1	2	0	.	25	21	79*	4
Cc1cccc(C)c1-n1c(C)cc(/C=N\NC(=O)CC(=O)NC2CCCCC2)c1C	-1	-3	3	10	-7	31*	-4
Cc1nc2ccccc2c(=O)n1NC(=O)c1ccc(Cl)c(Cl)c1	-5	5	-2	-3	2	24	.
COC(=O)C1=C(C)NC(=S)NC1c1ccc(Br)cc1 (configuration not stated)	.	.	.	.	.	1	.
O=C(NCCCc1ccccc1)OC1CC2CC1[C@H]1CCCCN1C2 (some centres not stated)	.	.	.	.	.	-5	.
CCCCCCCCN1C(=O)[C@H](CC(=O)N2CCN(C(=O)OCC)CC2)C[C@@]2(C(=O)OC)CC(C)(C)CC=C12	.	.	.	.	.	32*	22
COc1ccc(S(N)(=O)=O)cc1C(=O)OCC(=O)N1CCCC(C)C1 (configuration not stated)	.	0	.	2	.	30*	-17
CCOCCCNC(=O)c1cc2c(s1)-c1ccccc1SC2	1	-4	-6	4	-32	16	.
C=CCNc1oc(Cc2cccc3ccccc23)nc1C#N	-1	3	7	6	-21	7	.
CC1CC1C(=O)N1CCN(S(=O)(=O)c2cc(C(F)(F)F)cc(C(F)(F)F)c2)CC1 (configuration not stated)	.	-3	.	0	.	30*	-11
SMILES	3CLpro inhibitor	Mtb FBA inh	RecA intein inh	GDH-TPI counter	DUSP3 inh	CCHF vOTU inh-1	CCHF vOTU inh-2
CCCCCCCCN1C(=O)[C@@H](CC(=O)NCc2ccc(OC)c(OC)c2)C[C@@]2(C(=O)OC)C1=C[C@H](C(C)C)O[C@@H]2C1CC1	.	.	.	.	.	38*	11
Cc1cc(C)cc(NC(=O)CN(C)CC(=O)N(CC(C)C)c2c(N)n(CC(C)C)c(=O)[nH]c2=O)c1	.	1	.	2	.	35*	-27
C/C=C/COC(=O)c1[nH]c2c(c1C)C(=O)CC(c1ccco1)C2 (configuration not stated)	-8	0	1	7	16	30*	-17
COC(=O)CC1OCC=C2CN3CCC45C6=CC(=O)C(=O)C([N+](=O)[O-])=C6NC4C1C2CC35 (configuration not stated)	.	-1	.	16	.	64*	23
CCOc1ccccc1CNC(=O)C1Cc2cc(S(=O)(=O)N3CCCCC3)ccc2N1C(C)=O (configuration not stated)	-3	-2	1	0	18	21	.
CCCCNC(=O)C[C@@H]1C(=O)N(CCc2ccc(Cl)cc2)/C2=C/CCCCC[C@@]21C(=O)OCC	.	.	.	.	.	12	.
CC(=O)Nc1cc(-c2ccccc2CN(C)C)cn2c(-c3ccc(C(C)=O)cc3)cnc12	.	2	.	26	.	0	.
Cc1c(C=O)c(Cl)n(C)c(=O)c1C#N	-1	5	-5	30	18	68*	110*
O=C(Nc1nnc(-c2ccco2)s1)c1ccccc1	3	2	-3	26	4	6	.
CCCCCCSC1=C(C#N)C(=O)NC2(CCCCC2)S1	-1	-6	5	13	0	35*	-3
Cc1ccc(SCC(=O)OC(C)C(=O)NCc2ccccc2)cc1 (configuration not stated)	.	0	2	0	.	5	.
CCc1nnc(N/N=C/c2ccccc2Cl)n1N	-8	-8	1	7	10	84*	-16
CC(C)CN(C(=O)c1ccc(C(F)(F)F)cc1)c1c(N)n(CC(C)C)c(=O)[nH]c1=O	6	-2	-1	-1	1	13	.
CC(=N)C1=C(O)CC(c2ccccc2)CC1=O (configuration not stated)	2	1	-1	-1	10	-4	.
COc1cc(N)c2ncccc2c1Br	.	0	.	12	.	105*	25
CC1Cc2nc(SCC(N)=O)n(C)c(=O)c2S1 (configuration not stated)	-1	1	-2	-3	34	32*	-9
CC(OC(=O)CCNS(=O)(=O)c1ccccc1)C(=O)Nc1ccc(S(=O)(=O)N2CCCCC2)cc1 (configuration not stated)	.	0	.	-4	.	3	.

Source: PubChem
